Records with an inconclusive call do not appear. Activity calls are given as the source filed them. Unless noted, calls come from the whole dose curve.

System in one assay: not listed separately
In words: qHTS assay for small molecule agonists of retinoid X receptor alpha signaling (AID 588544). Note: potency is the fitted concentration of half-maximal effect. Particulars: HEK293T RXRa-UAS-bla, beta-lactamase reporter, 18 h; 530 nm emission. A general note: qHTS replaces the single test concentration by a dilution series.
As for `CC(=O)C(C)=O`, the max response is -1.88%.
On the same count and under the same terms, the same measure for `NC(=O)c1ccccc1`: -1.09%.
Same read-out and setting: as for `C/C(=C\c1ccc(C(=O)O)cc1)c1ccc2c(c1)C(C)(C)CCC2(C)C`, the figure is 0.91%.

In another assay the target is Retinoic acid receptor RXR-alpha (Homo sapiens) (UniProt P19793). Described as above. To be noted: HEK293T RXRa-UAS-bla, beta-lactamase reporter, 18 h; series mostly up to 76.7 µM.
Chain of Retinoic acid receptor RXR-alpha (Homo sapiens) (P19793 whole entry, looked up): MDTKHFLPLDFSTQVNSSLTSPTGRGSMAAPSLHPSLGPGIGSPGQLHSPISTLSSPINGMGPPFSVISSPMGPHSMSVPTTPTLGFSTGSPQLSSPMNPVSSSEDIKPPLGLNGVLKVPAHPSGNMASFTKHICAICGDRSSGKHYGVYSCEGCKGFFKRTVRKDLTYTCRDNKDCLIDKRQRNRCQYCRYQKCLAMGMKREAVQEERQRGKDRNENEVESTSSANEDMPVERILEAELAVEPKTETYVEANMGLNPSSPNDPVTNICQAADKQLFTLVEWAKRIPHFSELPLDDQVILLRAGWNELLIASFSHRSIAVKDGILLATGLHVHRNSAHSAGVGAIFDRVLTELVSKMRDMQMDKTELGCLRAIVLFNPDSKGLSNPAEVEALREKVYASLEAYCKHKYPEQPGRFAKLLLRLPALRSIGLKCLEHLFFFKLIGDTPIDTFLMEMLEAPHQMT
On to `CC(=O)C(C)=O`, for which the Potency result was “inactive”.
Consider `NC(=O)c1ccccc1`, for which the Potency result was “inactive”.
The same measure, in the same setting: as for `C/C(=C\c1ccc(C(=O)O)cc1)c1ccc2c(c1)C(C)(C)CCC2(C)C`, the figure is 708 nM (active).

For a further assay, the target named is Thyroid hormone receptor beta (Homo sapiens) (UniProt P10828). In words: qHTS assay for small molecule agonists of thyroid hormone receptor beta signaling (AID 588545). Particulars: TR-UAS-bla GripTite HEK 293, beta-lactamase ratio, agonist mode, 18 h, percent of T3 response, DMSO as zero; series mostly up to 76.7 µM. In a few lines: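 In this cell-based screen, titrated compounds act on HEK 293 cells held in medium with 2% charcoal/dextran FBS, NEAA and pyruvate for 18 hrs at 37 C. Responses are expressed relative to T3 (10 nM) as 100% and basal DMSO as 0%.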
Chain of Thyroid hormone receptor beta (Homo sapiens) (P10828 whole entry, looked up): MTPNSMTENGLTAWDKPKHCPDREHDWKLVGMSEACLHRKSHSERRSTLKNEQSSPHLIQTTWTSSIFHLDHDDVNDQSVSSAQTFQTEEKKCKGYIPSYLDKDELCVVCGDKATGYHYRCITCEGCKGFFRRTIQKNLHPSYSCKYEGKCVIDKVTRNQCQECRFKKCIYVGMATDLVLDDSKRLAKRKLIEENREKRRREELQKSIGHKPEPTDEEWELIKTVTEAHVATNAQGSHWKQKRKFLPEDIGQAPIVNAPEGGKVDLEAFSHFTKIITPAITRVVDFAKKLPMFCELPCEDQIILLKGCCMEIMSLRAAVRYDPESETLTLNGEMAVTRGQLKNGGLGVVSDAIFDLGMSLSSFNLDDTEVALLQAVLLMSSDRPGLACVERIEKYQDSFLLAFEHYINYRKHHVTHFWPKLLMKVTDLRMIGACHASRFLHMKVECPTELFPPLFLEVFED
For `CCCCCCCCCCCCCCSCC(=O)O`, the outcome was inactive.
For the molecule `CC1=C(/C=C/C(C)=C/C=C/C(C)=C\C(=O)O)C(C)(C)CCC1`, the result was inactive.
Take `CCCc1c(OCCCOc2ccc(OCC(=O)O)cc2)ccc(C(C)=O)c1O`: the outcome was inactive.
`CC(=O)C(C)=O`: the result was inactive.
On to `NC(=O)c1ccccc1`, for which the result was inactive.

System in the next assay: not listed separately
In words: qHTS assay for small molecule antagonists of retinoid X receptor alpha signaling (AID 588546; active = well fitted inhibition curve with a large enough effect in the signal ratio, with a control signal flat, not every such curve was filed as active; the % refers to the signal ratio;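 note: cells stimulated with 9-cis-retinoic acid as agonist; % is set by controls: 0 for no effect and ±100 for the full control effect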). To be noted: HEK293T RXRa-UAS-bla, beta-lactamase ratio, antagonist mode; measured here: W530 green channel, cytotoxicity proxy. Put shortly: (§1)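 Beta-lactamase reporter inhibition, read as CCF4 fluorescence ratio (ex 405, em 460/530 nm) after 2 h at RT. HEK293T UAS-bla cells, 2500/well, were stimulated with 9-cis-RA at 500 or 100 nM final alongside test compound for 18 h at 37 C.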
As for `CCCCCCCCCCCCCCSCC(=O)O`, the max response is 10.4%.
For the molecule `CCCc1c(OCCCOc2ccc(OCC(=O)O)cc2)ccc(C(C)=O)c1O`, the max response stood at 32.8%.
As for `CC(=O)C(C)=O`, the max response is 7.05%.
Still for that read-out and setting: the same measure for `NC(=O)c1ccccc1`: -3.13%; for `C/C(=C\c1ccc(C(=O)O)cc1)c1ccc2c(c1)C(C)(C)CCC2(C)C`: -6.55%.

The target of a further assay is Retinoic acid receptor RXR-alpha (Homo sapiens) (UniProt P19793). Described as above. To be noted: HEK293T RXRa-UAS-bla, beta-lactamase ratio, antagonist mode. Put shortly: as §1
For the molecule `CCCCCCCCCCCCCCSCC(=O)O`, the max response is 5.79% (inactive).
In the case of `CCCc1c(OCCCOc2ccc(OCC(=O)O)cc2)ccc(C(C)=O)c1O`, the max response was -30.3% (inactive).
On to `CC(=O)C(C)=O`, for which the max response is 13% (inactive).
Same read-out and setting: as for `NC(=O)c1ccccc1`, the figure is 5.33% (inactive).
Consider `C/C(=C\c1ccc(C(=O)O)cc1)c1ccc2c(c1)C(C)(C)CCC2(C)C`, for which the max response was 9.51% (inactive).

In another assay the target is Thyroid hormone receptor beta (Homo sapiens) (UniProt P10828). In words: qHTS assay for small molecule antagonists of thyroid hormone receptor beta signaling (AID 588547; active = well fitted inhibition curve with a large enough effect in the signal ratio, with a control signal flat, not every such curve was filed as active; the % refers to the signal ratio;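 note: cells stimulated with 0.4 nM T3 agonist during compound exposure; % is set by controls: 0 for no effect and ±100 for the full control effect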). To be noted: TR-UAS-bla HEK293, beta-lactamase ratio, antagonist mode, 18 h. In a few lines: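 TR-UAS-bla GripTite HEK293 cells in 2% charcoal/dextran FBS medium were preincubated 4 h at 37 C, given compound (0.59 nM to 92 uM) plus 0.4 nM T3 (final) for 18 h, then CCF4 for 2 h at RT; Hill fit gave IC50.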
For the molecule `CCCCCCCCCCCCCCSCC(=O)O`, the activity change % (negative = inhibition) is -24.7% (inactive).
`CC1=C(/C=C/C(C)=C/C=C/C(C)=C\C(=O)O)C(C)(C)CCC1`: the activity change % (negative = inhibition) was 9.82% (inactive).
Still for that read-out and setting: the same measure for `CC(=O)C(C)=O`: -0.316% (inactive).
Same read-out and setting: as for `NC(=O)c1ccccc1`, the figure is -4.09% (inactive).

(Values after PubChem BioAssay (NCATS).)
